# Experimental data: paper PMC11062922 (Nature Chemical Biology, 2023)
# Read-outs that look alike come from different tables or passages of the source.
# How the values were obtained:
# Set-up in all cases: species or system human, MV4-11 + K-562 + COLO205 + SK-N-BE2 + OVCAR-8
# ATM = details: read-out: apparent Kd, n = 1
# AURKA = details: read-out: apparent Kd, n = 1
# CAMKK2 = details: read-out: apparent Kd, n = 1
# CHEK1 = details: read-out: apparent Kd, n = 1
# EPHA4 = details: read-out: apparent Kd, n = 1
# EPHA5 = details: read-out: apparent Kd, n = 1
# EPHB2 = details: read-out: apparent Kd, n = 1
# EPHB4 = details: read-out: apparent Kd, n = 1
# RPS6KA4 = details: read-out: apparent Kd, n = 1
# TNK1 = details: read-out: apparent Kd, n = 1
# MARK3 = details: read-out: apparent Kd, n = 1
# PIP4K2C = details: read-out: apparent Kd, n = 1
# PRKACB = details: read-out: apparent Kd, n = 1
# PRKAG2 = details: read-out: apparent Kd, n = 1
# CSNK1D = details: read-out: apparent Kd, n = 1
# CDK16 = details: read-out: apparent Kd, compound concentrations: 100 nM and 1000 nM (sheet 'Samples'), n = 1
# MAPK9 = details: read-out: apparent Kd, compound concentrations: 100 nM and 1000 nM (sheet 'Samples'), n = 1
# PRKACA = details: read-out: apparent Kd, compound concentrations: 100 nM and 1000 nM (sheet 'Samples'), n = 1
# STK4 = details: read-out: apparent Kd, compound concentrations: 100 nM and 1000 nM (sheet 'Samples'), n = 1
# MAPK10 = details: read-out: apparent Kd, compound concentrations: 100 nM and 1000 nM (sheet 'Samples'), n = 1
# [1] = compound concentrations:100 nM and 1000 nM (sheet 'Samples')
compound,measurement,setting,value
CN1C[C@@H]2Cn3c(c(C4=C(c5cn(C)c6ccccc56)C(=O)NC4=O)c4ccccc43)C[C@H]2C1.Cl [RO0320234-001],potency estimated from few doses,ATM; [1],29.7 nM
same,potency estimated from few doses,AURKA; [1],368 nM
same,potency estimated from few doses,CAMKK2; [1],1430 nM
same,potency estimated from few doses,CHEK1; [1],1280 nM
same,potency estimated from few doses,EPHA4; [1],321 nM
same,potency estimated from few doses,EPHA5; [1],207 nM
same,potency estimated from few doses,EPHB2; [1],52.9 nM
same,potency estimated from few doses,EPHB4; [1],15.9 nM
same,potency estimated from few doses,RPS6KA4; [1],1630 nM
same,potency estimated from few doses,TNK1; [1],9.27 nM
O=C1NC(=O)C(N2CCc3ccccc32)=C1c1ccccc1Cl [SB-373598],potency estimated from few doses,ATM; [1],39.1 nM
same,potency estimated from few doses,AURKA; [1],295 nM
same,potency estimated from few doses,CAMKK2; [1],588 nM
same,potency estimated from few doses,CHEK1; [1],999 nM
same,potency estimated from few doses,EPHA4; [1],387 nM
same,potency estimated from few doses,EPHA5; [1],276 nM
same,potency estimated from few doses,EPHB2; [1],110 nM
same,potency estimated from few doses,EPHB4; [1],129 nM
same,potency estimated from few doses,MARK3; [1],1280 nM
same,potency estimated from few doses,PIP4K2C; [1],1020 nM
same,potency estimated from few doses,PRKACB; [1],1480 nM
same,potency estimated from few doses,PRKAG2; [1],1390 nM
same,potency estimated from few doses,RPS6KA4; [1],1220 nM
same,potency estimated from few doses,TNK1; [1],31.3 nM
Cl.NCc1ccc(-c2nc(-c3ccc(Cl)c(O)c3)c(-c3ccncc3)[nH]2)cc1 [SB-476429-A],potency estimated from few doses,CSNK1D; [1],1290 nM
Cn1ncc2c(N)ncnc21 [SKF-18267],potency estimated from few doses,"ATM; compound concentrations: 100 nM and 1000 nM (sheet 'Samples'), CATDS: 1.5157721070637E-2",152 nM
same,potency estimated from few doses,"AURKA; compound concentrations: 100 nM and 1000 nM (sheet 'Samples'), CATDS: 5.9187216005476898E-3",594 nM
same,potency estimated from few doses,"CAMKK2; compound concentrations: 100 nM and 1000 nM (sheet 'Samples'), CATDS: 4.5998229458051997E-3",967 nM
same,potency estimated from few doses,CDK16; CATDS: 4.4691246534882996E-3,1030 nM
same,potency estimated from few doses,"CHEK1; compound concentrations: 100 nM and 1000 nM (sheet 'Samples'), CATDS: 3.5654135420005399E-3",1830 nM
same,potency estimated from few doses,"CSNK1D; compound concentrations: 100 nM and 1000 nM (sheet 'Samples'), CATDS: 5.3650887558765398E-3",710 nM
same,potency estimated from few doses,"EPHA4; compound concentrations: 100 nM and 1000 nM (sheet 'Samples'), CATDS: 3.9748200426908999E-3",1360 nM
same,potency estimated from few doses,"EPHA5; compound concentrations: 100 nM and 1000 nM (sheet 'Samples'), CATDS: 5.0507447831964402E-3",798 nM
same,potency estimated from few doses,"EPHB2; compound concentrations: 100 nM and 1000 nM (sheet 'Samples'), CATDS: 4.50420726302921E-3",1010 nM
same,potency estimated from few doses,"EPHB4; compound concentrations: 100 nM and 1000 nM (sheet 'Samples'), CATDS: 5.4338505062104699E-3",694 nM
same,potency estimated from few doses,MAPK9; CATDS: 4.8352586021379899E-3,871 nM
same,potency estimated from few doses,"MARK3; compound concentrations: 100 nM and 1000 nM (sheet 'Samples'), CATDS: 3.4367127016050499E-3",2060 nM
same,potency estimated from few doses,PRKACA; CATDS: 3.8266361716822101E-3,1500 nM
same,potency estimated from few doses,"PRKACB; compound concentrations: 100 nM and 1000 nM (sheet 'Samples'), CATDS: 4.8946075790836903E-3",850 nM
same,potency estimated from few doses,"PRKAG2; compound concentrations: 100 nM and 1000 nM (sheet 'Samples'), CATDS: 6.26452346247391E-3",539 nM
same,potency estimated from few doses,"RPS6KA4; compound concentrations: 100 nM and 1000 nM (sheet 'Samples'), CATDS: 4.17505153349991E-3",1200 nM
same,potency estimated from few doses,STK4; CATDS: 4.4233826553232904E-3,1050 nM
same,potency estimated from few doses,"TNK1; compound concentrations: 100 nM and 1000 nM (sheet 'Samples'), CATDS: 5.3510619534007497E-3",714 nM
COc1ccc(Nc2ncc(C#N)c(Nc3ccccc3C(N)=O)n2)cc1N1CCN(C)CC1.Cl [GSK1558669A],potency estimated from few doses,"AURKA; compound concentrations: 100 nM and 1000 nM (sheet 'Samples'), CATDS: 3.9666626948294099E-2",12 nM
same,potency estimated from few doses,"CAMKK2; compound concentrations: 100 nM and 1000 nM (sheet 'Samples'), CATDS: 6.1789819356504504E-3",1430 nM
same,potency estimated from few doses,CDK16; CATDS: 6.29330119004379E-3,1270 nM
same,potency estimated from few doses,"CHEK1; compound concentrations: 100 nM and 1000 nM (sheet 'Samples'), CATDS: 1.1194862883684801E-2",137 nM
same,potency estimated from few doses,MAPK10; CATDS: 6.8664179629566802E-3,783 nM
same,potency estimated from few doses,MAPK9; CATDS: 7.8754696697006001E-3,427 nM
same,potency estimated from few doses,"MARK3; compound concentrations: 100 nM and 1000 nM (sheet 'Samples'), CATDS: 1.02819135302623E-2",174 nM
same,potency estimated from few doses,"PIP4K2C; compound concentrations: 100 nM and 1000 nM (sheet 'Samples'), CATDS: 5.8169442722308101E-3",2240 nM
same,potency estimated from few doses,"PRKAG2; compound concentrations: 100 nM and 1000 nM (sheet 'Samples'), CATDS: 1.3647831185805001E-2",82.8 nM
same,potency estimated from few doses,"RPS6KA4; compound concentrations: 100 nM and 1000 nM (sheet 'Samples'), CATDS: 8.4346807860121598E-3",330 nM
same,potency estimated from few doses,STK4; CATDS: 6.7227641521754398E-3,872 nM
same,potency estimated from few doses,"TNK1; compound concentrations: 100 nM and 1000 nM (sheet 'Samples'), CATDS: 3.9834731570335402E-2",11.9 nM
CCOC(=O)N1CCC(n2cnc(-c3ccc(F)cc3)c2-c2ccnc(N)n2)CC1 [SB-219952],potency estimated from few doses,"AURKA; compound concentrations: 100 nM and 1000 nM (sheet 'Samples'), CATDS: 9.8512895449749706E-3",901 nM
same,potency estimated from few doses,"CAMKK2; compound concentrations: 100 nM and 1000 nM (sheet 'Samples'), CATDS: 1.08972773288713E-2",701 nM
same,potency estimated from few doses,"CHEK1; compound concentrations: 100 nM and 1000 nM (sheet 'Samples'), CATDS: 8.4863258398705493E-3",1390 nM
same,potency estimated from few doses,"CSNK1D; compound concentrations: 100 nM and 1000 nM (sheet 'Samples'), CATDS: 0.19590664085395099",9.15 nM
same,potency estimated from few doses,"EPHA4; compound concentrations: 100 nM and 1000 nM (sheet 'Samples'), CATDS: 1.2785015902171799E-2",493 nM
same,potency estimated from few doses,"EPHA5; compound concentrations: 100 nM and 1000 nM (sheet 'Samples'), CATDS: 1.42398980321412E-2",397 nM
same,potency estimated from few doses,"EPHB2; compound concentrations: 100 nM and 1000 nM (sheet 'Samples'), CATDS: 1.57002336523176E-2",329 nM
same,potency estimated from few doses,"EPHB4; compound concentrations: 100 nM and 1000 nM (sheet 'Samples'), CATDS: 1.53468623139909E-2",344 nM
same,potency estimated from few doses,MAPK10; CATDS: 4.1731696442012502E-2,69 nM
same,potency estimated from few doses,MAPK9; CATDS: 3.1045225372311899E-2,107 nM
same,potency estimated from few doses,"MARK3; compound concentrations: 100 nM and 1000 nM (sheet 'Samples'), CATDS: 8.6555083221940901E-3",1300 nM
same,potency estimated from few doses,PRKACA; CATDS: 8.0141425433071494E-3,1690 nM
same,potency estimated from few doses,"PRKACB; compound concentrations: 100 nM and 1000 nM (sheet 'Samples'), CATDS: 7.9637145567790901E-3",1730 nM
same,potency estimated from few doses,"PRKAG2; compound concentrations: 100 nM and 1000 nM (sheet 'Samples'), CATDS: 9.8371603155967009E-3",905 nM
same,potency estimated from few doses,"TNK1; compound concentrations: 100 nM and 1000 nM (sheet 'Samples'), CATDS: 1.30567209660681E-2",472 nM
